This is part of a sample that, as a whole, favours compounds with a hit. Of some 83,000 tested, about 20% had one in any assay.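 48-hour exposure, single concentration, 96-well plates; percent growth endpoint where 0 means no net growth. Active: below 10.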 Values without a mark were called inactive. The source made the active and inactive calls.

Some test systems named below: HCT-15 colon; HT29 colon; SNB-75 CNS; SNB-19 CNS; U251 CNS; PC-3 prostate; SK-MEL-5 melanoma; UACC-62 melanoma; LOX IMVI melanoma; SK-MEL-28 melanoma; SK-MEL-2 melanoma; SN12C renal; UO-31 renal; TK-10 renal; ACHN renal; CAKI-1 renal; A498 renal; CCRF-CEM leukemia; MOLT-4 leukemia; EKVX NSCLC.
Test in all cases: NCI-60 one-dose screen, 48 h (100 = growth as untreated, 0 = no growth, -100 = all killed)
Holding throughout (conditions): 10 µM unless noted

In the case of `O=Cc1ccccc1C(=O)O`, the growth was 103% in the experiment with HCT-15 colon; 100% with HT29 colon; 99.4% with SNB-75 CNS; 107% in the experiment on SNB-19 CNS; 96.9% in the experiment on U251 CNS; 96.1% in the experiment with PC-3 prostate. The growth was 101% in the experiment with SK-MEL-5 melanoma; 100% in the experiment with UACC-62 melanoma; 101% with LOX IMVI melanoma; 106% with SK-MEL-28 melanoma; 109% in the experiment with SK-MEL-2 melanoma; 104% in the experiment on SN12C renal. In addition, the growth in the experiment on UO-31 renal was 90%; with TK-10 renal, 93.2%; in the experiment on ACHN renal, 103%; in the experiment with CAKI-1 renal, 96%; in the experiment with A498 renal, 109%; in the experiment with CCRF-CEM leukemia, 104%. Besides, the growth with MOLT-4 leukemia was 98.6%.
For `c1ccc(-c2oc(-c3ccccc3)c3ccccc23)cc1`, the growth was 108% in the experiment with HCT-15 colon; 118% with HT29 colon; 110% in the experiment with SNB-75 CNS; 105% with SNB-19 CNS; 98.9% in the experiment on U251 CNS; 82.8% in the experiment with PC-3 prostate. In addition, the growth in the experiment with SK-MEL-5 melanoma was 104%; in the experiment with UACC-62 melanoma, 98.6%; with LOX IMVI melanoma it was 88.5%; with SK-MEL-28 melanoma, 125%; in the experiment with SK-MEL-2 melanoma, 104%; with EKVX NSCLC it was 92.1%. The growth was 110% with UO-31 renal; 114% in the experiment with TK-10 renal; 104% with ACHN renal; 74.7% in the experiment on CAKI-1 renal; 98.9% with A498 renal; 85.5% in the experiment on CCRF-CEM leukemia. Further, the growth with MOLT-4 leukemia was 95.7%.
Turning to `CC(C)Cn1cnc2c(NCn3nc(-c4cc(Cl)cc(Cl)c4Cl)n(/N=C/c4ccc(Cl)cc4)c3=S)nc3ccccc3c21`, the growth in the experiment on HCT-15 colon was 91.1%; in the experiment on HT29 colon, 91.1%; in the experiment on SNB-75 CNS, 90.5%; in the experiment with SNB-19 CNS it was 108%; with U251 CNS, 86.6%; in the experiment on PC-3 prostate it was 83.6%. Moreover, the growth in the experiment with SK-MEL-5 melanoma was 57.2%; in the experiment on UACC-62 melanoma it was 72%; in the experiment on LOX IMVI melanoma it was 74.4%; in the experiment on SK-MEL-28 melanoma it was 112%; with SK-MEL-2 melanoma, 81.8%; with EKVX NSCLC, 70.6%. Further, the growth in the experiment with SN12C renal was 85%; with TK-10 renal, 90.4%; with ACHN renal, 81.6%; with CAKI-1 renal it was 63.9%; in the experiment with A498 renal, 96.8%; in the experiment with MOLT-4 leukemia, 82.2%.
On to `COc1cc(/C=C/C(=O)c2c(C)n([O-])c3ccc(Cl)cc3[n+]2=O)cc(OC)c1OC`, for which the growth with HCT-15 colon is 59%; with HT29 colon, 102%; in the experiment on SNB-75 CNS, 75.8%; in the experiment with SNB-19 CNS it was 83.1%; in the experiment with U251 CNS it was 80.1%; in the experiment on PC-3 prostate it was 89.5%. Further, the growth with SK-MEL-5 melanoma is 47%; in the experiment with UACC-62 melanoma it was 82.9%; with LOX IMVI melanoma it was 68.9%; with SK-MEL-28 melanoma, 84%; in the experiment on SK-MEL-2 melanoma, 61.8%; in the experiment with EKVX NSCLC, 65.8%. Besides, the growth with SN12C renal is 80.1%; in the experiment with ACHN renal, 79.6%; in the experiment with CAKI-1 renal, 107%; with A498 renal, 98.2%; in the experiment with CCRF-CEM leukemia, -34.2% (active); with MOLT-4 leukemia it was -34.8% (active).
With `COc1cc(/C=C/C(=O)CC(=O)/C=C/c2ccc(OC(=O)CCNC34CC5CC(CC(C5)C3)C4)c(OC)c2)ccc1OC(=O)CCNC12CC3CC(CC(C3)C1)C2`, the growth in the experiment on HCT-15 colon is 46.9%; in the experiment on HT29 colon, -70.6% (active); in the experiment on SNB-75 CNS, 7.02% (active); in the experiment on SNB-19 CNS, 29.6%; with U251 CNS it was 22.2%; with PC-3 prostate it was 21%. The growth in the experiment on SK-MEL-5 melanoma was 25.3%; in the experiment on UACC-62 melanoma, 43.2%; in the experiment with LOX IMVI melanoma it was 0.619% (active); in the experiment on SK-MEL-28 melanoma, 33.6%; in the experiment with SK-MEL-2 melanoma, 11.7%; in the experiment on EKVX NSCLC, 21.6%. Besides, the growth with TK-10 renal is 70%; in the experiment with ACHN renal, 79.2%; in the experiment on CAKI-1 renal, 49.1%; with A498 renal, 83.4%; with CCRF-CEM leukemia, -23.5% (active); in the experiment with MOLT-4 leukemia, -25.1% (active).
Turning to `COc1ccc2c(c1)[n+](=O)c(C(=O)/C=C/c1cc(OC)c(OC)c(OC)c1)c(C)n2[O-]`, the growth in the experiment on HCT-15 colon was 49.2%; in the experiment with HT29 colon it was 85.2%; in the experiment on SNB-75 CNS it was 62.2%; in the experiment with SNB-19 CNS, 67.1%; with U251 CNS it was 55.6%; in the experiment with PC-3 prostate, 59.9%. Further, the growth was 50.8% with SK-MEL-5 melanoma; 64.7% in the experiment with UACC-62 melanoma; 55.1% with LOX IMVI melanoma; 69.1% in the experiment with SK-MEL-28 melanoma; 57.2% in the experiment with SK-MEL-2 melanoma; 61% in the experiment on EKVX NSCLC. Further, the growth with SN12C renal is 71.5%; in the experiment on TK-10 renal, 120%; in the experiment with ACHN renal it was 65.9%; with A498 renal, 77.1%; in the experiment with CCRF-CEM leukemia, -63.6% (active); with MOLT-4 leukemia, 13.2%.
Turning to `O=C1OC(Oc2ccccc2)(c2ccccc2)c2ccccc21` (configuration not stated), the growth in the experiment with HCT-15 colon was 99.7%; in the experiment on HT29 colon it was 102%; in the experiment on SNB-75 CNS it was 97.2%; in the experiment with SNB-19 CNS, 115%; in the experiment with U251 CNS, 91.4%; with PC-3 prostate, 91.2%. Besides, the growth is 112% with SK-MEL-5 melanoma; 100% in the experiment on UACC-62 melanoma; 89.2% with LOX IMVI melanoma; 127% in the experiment on SK-MEL-28 melanoma; 104% with SK-MEL-2 melanoma; 110% in the experiment with SN12C renal. Besides, the growth was 102% in the experiment on UO-31 renal; 109% in the experiment with TK-10 renal; 102% with ACHN renal; 87.4% in the experiment with CAKI-1 renal; 79.9% with A498 renal; 103% in the experiment with CCRF-CEM leukemia. The growth with MOLT-4 leukemia is 76%.
Consider `CN(C)c1ccc(-n2nc3ccccc3n2)cc1`, for which the growth in the experiment with HCT-15 colon was 108%; in the experiment with HT29 colon, 111%; in the experiment on SNB-75 CNS, 108%; in the experiment with SNB-19 CNS it was 98.6%; in the experiment with U251 CNS it was 95.5%; in the experiment on PC-3 prostate it was 101%. Moreover, the growth in the experiment on SK-MEL-5 melanoma is 75.2%; in the experiment with UACC-62 melanoma, 81.1%; with LOX IMVI melanoma, 93.8%; in the experiment on SK-MEL-28 melanoma, 126%; in the experiment on SK-MEL-2 melanoma, 102%; in the experiment on EKVX NSCLC, 76.7%. In addition, the growth with SN12C renal is 97.2%; in the experiment on TK-10 renal it was 143%; in the experiment with ACHN renal, 96.1%; in the experiment on CAKI-1 renal, 73.5%; in the experiment with A498 renal it was 96.4%; in the experiment with MOLT-4 leukemia, 82.6%.
